Assay outcomes from PubChem BioAssay.
HP1b binding inh: HP1-beta chromodomain-methylated histone interaction inhibition; P83916; AlphaScreen HP1-beta / biotin-H3K9me3 peptide binding; Potency, µM (titrated, usually from 114 µM), without a hit: at the highest dose activity change, negative = inhibition, actives largely listed as inhibitors; hit rate 0.56% among 390,000; also: nearly all actives have a fitted effect of over 70% in size
Target sequence (P83916 whole entry, looked up): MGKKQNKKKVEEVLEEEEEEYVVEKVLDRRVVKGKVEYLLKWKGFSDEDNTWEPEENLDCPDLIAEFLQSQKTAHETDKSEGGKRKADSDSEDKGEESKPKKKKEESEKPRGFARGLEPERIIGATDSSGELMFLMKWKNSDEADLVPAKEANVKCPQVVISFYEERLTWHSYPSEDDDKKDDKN
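HP1-beta protein (50 nM final) preincubated 30 min at room temperature with biotinylated H3(1-18)K9me3 peptide (50 nM) in PBS pH 7.4, 0.01% Tween-20, then compound added for 30 min. AlphaScreen streptavidin donor/nickel chelate acceptor beads (10 ug/mL final), 30 min dark, luminescence read.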
L3MBTL1 block: blocks human L3MBTL1 | AlphaScreen L3MBTL1–H3K9me1 peptide binding | Q9Y468 | hit rate 0.66% among 230,000 | Potency, µM (series often up to 57.1 µM), without a hit: at the highest dose activity, negative = inhibition, most hits filed as inhibitors | AID 485360; also: % is scaled to controls: 0 for no effect and ±100 for the full control effect; nearly all actives have a fitted effect of over 60% in size
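AlphaScreen proximity signal between nickel-chelate acceptor and streptavidin donor beads (final 10 ug/mL) reports binding of 50 nM L3MBTL1 to 75 nM biotin-H3 K9me1 peptide; complex incubated with compounds 30 min at room temperature; cefsulodin titration as control.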
Sfp PPTase inh: blocks B. subtilis Sfp PPTase activity; hit rate 3.5% among 310,000; Q9F4F7; AID 1490; Potency, µM, inactives show largest response in the series, negative = inhibition, hits mostly inhibitors; Biochemical Sfp PPTase activity, qHTS;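 also: the enzyme is Sfp with the accession as filed and its product quenches rhodamine fluorescence; 0% = enzyme reaction without inhibitor and -100% = no enzyme wells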
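After 15 min at room temperature with compound, 15 nM Sfp received 5 uM rhodamine-CoA plus 12.5 uM BHQ-2-ybbR (50 mM Hepes pH 7.6, 10 mM MgCl2). Rate came from the fluorescence difference over 30 min, ex 525/em 598 nm.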
G9a block: G9a (human) methyltransferase inhibition; Q96KQ7; G9a H3K9 monomethylation, AlphaScreen, 2 h; Potency, µM (top dose mostly 102 µM), for inactives: at the highest dose activity, negative = inhibition, usual class: inhibitors; hit rate 8.8% among 350,000; also: % is scaled to controls: 0 for no effect and ±100 for the full control effect; nearly all actives have a fitted effect of over 75% in size
Target sequence (Q96KQ7 913-1193 limits assumed): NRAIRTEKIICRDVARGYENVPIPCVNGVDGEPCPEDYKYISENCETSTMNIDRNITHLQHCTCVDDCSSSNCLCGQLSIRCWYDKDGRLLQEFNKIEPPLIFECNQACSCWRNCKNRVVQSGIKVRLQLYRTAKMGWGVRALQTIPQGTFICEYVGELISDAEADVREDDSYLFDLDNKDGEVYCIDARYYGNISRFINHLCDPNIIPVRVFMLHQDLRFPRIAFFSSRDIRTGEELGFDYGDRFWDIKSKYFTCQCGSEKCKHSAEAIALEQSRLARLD
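Chemiluminescent proximity detection of H3K9 monomethylation, read after 10 min bead incubation in the dark. Reaction: 20 nM G9a, 500 nM biotin-H3K9 peptide, 20 uM SAM cofactor, 2 h, room temperature, following 15 min enzyme-compound preincubation.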
BAZ2B block: blocks human BAZ2B. AlphaScreen BAZ2B-H3K14Ac peptide displacement. Potency, µM (top dose mostly 114 µM), for the others: at the top dose activity change, negative = inhibition, most hits filed as inhibitors. hit rate 4.4% among 360,000; also: % is scaled to controls: 0 for no effect and ±100 for the full control effect; nearly all actives have a fitted effect of over 60% in size
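Inhibition is scored as reduced AlphaScreen emission. The BAZ2B/b-H3(5-23)K14Ac complex (50 nM each) in PBS pH 7.4, 0.01% Tween-20 meets compound (up to 110 uM) for 30 min at RT before bead addition.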
JMJD2A Tudor: JMJD2A Tudor domain (human) inhibition; AID 504339; Potency, µM (highest dose often 114 µM), for the others: at the top dose activity change, negative = inhibition, most hits filed as inhibitors; hit rate 4.4% among 390,000; AlphaScreen JMJD2A-Tudor / H3K4me3 peptide binding; also: % is scaled to controls: 0 for no effect and ±100 for the full control effect; nearly all actives have a fitted effect of over 50% in size
Numbers without * were called inactive; ? = inconclusive; nt = not tested or not shown; [ ] = another dose, or the depositor's remark. A selection: hits, their analogues and other compounds. The true share with any hit is near 12%. Calls follow the shape of the dose curve; as a rule, active = well fitted curve in the direction sought with a large enough effect; inconclusive = small, poorly fitted or top-dose-only effect, or another doubt; inactive = no such curve, though single readings can be large; an effect the other way counts as inactive or inconclusive. Potency is read from the fitted curve at half-maximal effect.

SMILES	HP1b binding inh	L3MBTL1 block	Sfp PPTase inh	G9a block	BAZ2B block	JMJD2A Tudor
O=C(NNC(=O)c1cc(-c2ccco2)nc2ccccc12)c1ccccc1	21.7%	4.4%	20µM*	nt	-15.2%	-17.7%
CC(=O)CC(=O)Nc1ccc(Cl)cn1	-1.9%	26.1%	-10.5%	nt	-16.4%	-13.1%
COc1ccc(-c2onc(C)c2C)cc1S(=O)(=O)Nc1cccc(C#N)c1	22.3%	nt	nt	-2.9%[59 µM]	0.4%	-4.2%
O=C(Cn1c(=O)n(Cc2ccc(F)cc2)c(=O)c2sc3ccccc3c21)NCc1ccccc1	18.8%	nt	nt	-1.5%[59 µM]	-20.2%	-18.9%
c1ccc(-c2cccc(-c3ccccn3)n2)nc1	30.9%	?	35.2%	-11.1%	17.8µM*	20µM*
C=CCc1ccc(O)c(OC)c1	nt	nt	1.5%	11.8%[59 µM]	nt	nt
C=C1CCC2C(C)(CO)C(O)CCC2(C)C1C/C=C1\C(=O)OCC1O (stereo unspecified)	nt	nt	-1.5%	nt	nt	nt
O=C(CN1C(=O)NC2(CCCCCCC2)C1=O)Nc1ccc(Cl)cc1	25.2%	4.5%	nt	23.8%[12.7 µM]	-16.6%	-20.5%
O=C(c1nnsc1S(=O)(=O)c1ccc(Cl)cc1)N1CCOCC1	23.1%	-2.9%	16.2%	50.1µM*	-23.4%	-15.0%
O=C(Cn1c(=O)oc2cc(S(=O)(=O)N3CCCCC3)ccc21)NCc1ccc(Cl)cc1	7.3%	nt	nt	1.2%[59 µM]	-22.4%	-21.8%
CN1CCc2ccccc2Cc2[nH]c3ccccc3c2CC1	26.8%	-10.4%	3.6%	-44.2%[59 µM]	-17.0%	-10.1%
Cc1cc2cc(CN(CCCN3CCOCC3)C(=O)NC3CCCCC3)c(=O)[nH]c2cc1C	10.1%	-7.3%	44.7µM*	14.1µM*	7.4%	-20.9%
CCCCN(CC)CCCNC(=S)Nc1ccc2nc(N3CCN(C)CC3)cc(C)c2c1	18.4%	nt	3.8%	39.8µM*	-24.7%	-17.3%
CN1CCCN(S(=O)(=O)c2ccccc2)CC1	-15.1%	nt	4.2%	-17.5%	4.3%	?
COc1ccccc1CN(C)CC(=O)Nc1ccc(Cl)cc1C(F)(F)F	?	22.6%	?	8.91µM*	50.1µM*	3.55µM*
Cc1ccc(C)c(OCC(=O)Nc2ccccc2N2CCCC2)c1	11.7%	nt	-1.7%	39.8µM*	?	?
CC1CC1C(=O)N(C)CC(=O)Nc1ccccc1Br (stereo unspecified)	30.3%	5.2%	nt	nt	nt	-14.9%
Cc1cc(C)c(Nc2nn3c(=O)c4cc5c(cc4nc3s2)OCO5)c(C)c1	?	nt	nt	2.24µM*	-1.5%	-32.1%
Cc1ccc(NC(=O)CSc2sc3c(O)cc(=O)[nH]c3c2C#N)c(F)c1	41.2%	nt	?	?	?	-34.8%
Cc1ccc(NC(=O)CN2C(=S)NC(C)(C)CC2C)cc1Cl (stereo unspecified)	11.7%	10.7%	5.7%	15.8µM*	-21.5%	-14.6%
CCc1cccc2c(C(=O)COC(=O)/C=C/c3ccc(O)c(OC)c3)c[nH]c12	2.1%	-14.4%	11.3%	44.7µM*	-9.5%	-32.4%
Cc1ccc(N2CC(C(=O)Nc3nnc(SCCC4OCCO4)s3)CC2=O)cc1 (stereo unspecified)	31.4%	nt	4.2%	12.6µM*	-8.7%	-9.6%
COc1cccc2cc(C(=O)C3=C(O)C(=O)N(CCN4CCOCC4)C3c3ccc(Cl)cc3)oc12 (stereo unspecified)	14.2%	-0.5%	3.0%	nt	-14.7%	-24.9%
CCCCCCCCCCCCCCCC(=O)OC[C@@H](COP(=O)([O-])OCC[N+](C)(C)C)OC(=O)CCCCCCCCCCCCCCC	nt	nt	4.1%	nt	nt	nt
Cc1ccccc1OCC(=O)N(Cc1ccc(N(C)C)cc1)CC1CCCO1 (stereo unspecified)	?	nt	nt	15.8µM*	31.6µM*	44.7µM*
O=c1c2c3c(sc2nc(NCCO)n1Cc1ccco1)CCCCC3	17.8%	-8.1%	9.3%	0.9%	-30.3%	-22.2%
COc1ccc(S(=O)(=O)N2CCN(C(=O)/C=C/c3ccco3)CC2)cc1	1.1%	-3.2%	nt	25.1µM*	-28.0%	-35.0%
CC1(C)Cc2c(c(N3CCCC3)nc3sc(C(=O)Nc4ccccc4)c(N)c23)CO1	73.2%	nt	-11.0%	?	-2.8%	17.9%
